Active and inactive are the calls of the source. Unless noted, no rule for the calls is given here.
Tests used:
[1] = resazurin metabolic signal in HepG2 cells – cell-based, resazurin fluorescence, 24 h, PK04 Diversity Set, profiling panel (AID 1172); details: HepG2 viability, higher = more signal
[2] = budding yeast growth changes without added modifier – OD600, strain BY4716, 24 h, basal condition, primary screen (AID 1173); details: S. cerevisiae BY4716 growth, OD600, 24 h; higher = more signal, called active from +8 up or from −8 down
[3] = viability profiling in MM1S myeloma cells – cell-based, resazurin fluorescence, basal, 24 h, PK04 Diversity Set, profiling panel (AID 1174); details: higher = more signal, called active from +8 up or from −8 down;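 also: MM1S multiple myeloma cell line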
[4] = molecular target: Dihydroorotate dehydrogenase (quinone), mitochondrial (Plasmodium falciparum (isolate 3D7)) (UniProt Q08210); experiment: inhibition of P. falciparum DHODH – biochemical, C-terminal His tag, absorbance 600 nm, primary screen (AID 1175); details: PfDHODH enzyme, DCIP absorbance 600 nm; higher = more signal, called active from +8 up or from −8 down;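 also: recombinant parasite enzyme with a five histidine tag at its C terminus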
[5] = inhibition of PAO1 biofilm formation – strain PAO1, LB-PBS medium, absorbance 600 nm, primary screen (AID 1176); details: P. aeruginosa PAO1 growth/biofilm, A600, 12 h; higher = more signal
[6] = growth modulation of vineyard yeast isolate – strain RM11-1a, OD600, basal, 24 h, primary screen (AID 1177);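 also: cultures grown under basal conditions with no added stressor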; details: S. cerevisiae RM11-1a growth, OD600, 24 h; higher = more signal, called active from +8 up or from −8 down
[7] = growth of efflux-deficient E. coli DRC39 – strain DRC39, OD650, 24 h, E. coli filamentation inducers, primary screen (AID 1178);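 also: growth measured as culture turbidity by optical density at 650 nm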; details: E. coli DRC39 acrAB, higher = more signal, called active from +8 up or from −8 down
[8] = growth of efflux-deficient E. coli DRC39 – strain DRC39, OD650, 48 h, E. coli filamentation inducers, primary screen (AID 1179);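 also: screen aims at cell division blockers that make cells filament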; details: E. coli DRC39 delta-acrAB growth, higher = more signal, called active from +8 up or from −8 down
[9] = viability profiling in RPMI8226 myeloma cells – cell-based, resazurin fluorescence, basal, 24 h, PK04 Diversity Set, profiling panel (AID 1180); details: higher = more signal;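 also: RPMI8826 multiple myeloma cell line at 5000 cells per well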
[10] = molecular target: E3 ubiquitin-protein ligase XIAP (Homo sapiens) (UniProt P98170); experiment: small molecules binding XIAP protein – biophysical, small-molecule microarray, fluorescence 635 nm, primary screen (AID 1181); details: higher = more signal;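 also: score merges 667 nm emission and signal to noise over triplicate slides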
[11] = tested on: XIP peptide (Xip251-270) binding; experiment: XIP fragment 251-270 binding compounds – biochemical, small-molecule microarray, fluorescence 635/667 nm, 0.1 µg/mL protein, primary screen (AID 1182); details: fluorescent protein binding, 635 nm, higher = more signal, called active from +8 up or from −8 down
XIP peptide (Xip251-270) = experiment: compounds binding XIP fragment 251-270 – biochemical, small-molecule microarray, fluorescence 635/667 nm, 0.5 µg/mL protein, primary screen (AID 1183); details: fluorescence 635 nm, higher = more signal
[12] = blood-stage malaria parasite viability loss – strain 3D7, DAPI fluorescence, 100 nL, primary screen (AID 1184);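 also: parasites grown inside human red blood cells in medium with human serum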; details: P. falciparum 3D7 growth, 3 d, higher = more signal
[13] = molecular target: Homeobox protein Hox-A13 (Mus musculus) (UniProt Q62424); experiment: disruptors of Hoxa13 oligonucleotide interaction – biochemical, fluorescence polarization, labeled oligonucleotide, primary screen (AID 1185); details: Hoxa13:DNA binding, 15 min, higher = more signal, called active from +8 up or from −8 down
[14] = blockers of DNA damage checkpoint Chk1 activation – imaging, HeLa, hydroxyurea, phospho-Chk1 antibody, percent positive cells, primary screen (AID 1186); details: hydroxyurea-induced phospho-Chk1 immunofluorescence imaging, higher = more signal
[15] = blockers of DNA damage checkpoint Chk1 activation – imaging, HeLa, hydroxyurea, phospho-Chk1 nuclear intensity, primary screen (AID 1187); details: hydroxyurea-induced phospho-Chk1 immunofluorescence imaging, higher = more signal

Sequence of E3 ubiquitin-protein ligase XIAP (Homo sapiens) (P98170 whole entry, looked up, the tested form may be a part): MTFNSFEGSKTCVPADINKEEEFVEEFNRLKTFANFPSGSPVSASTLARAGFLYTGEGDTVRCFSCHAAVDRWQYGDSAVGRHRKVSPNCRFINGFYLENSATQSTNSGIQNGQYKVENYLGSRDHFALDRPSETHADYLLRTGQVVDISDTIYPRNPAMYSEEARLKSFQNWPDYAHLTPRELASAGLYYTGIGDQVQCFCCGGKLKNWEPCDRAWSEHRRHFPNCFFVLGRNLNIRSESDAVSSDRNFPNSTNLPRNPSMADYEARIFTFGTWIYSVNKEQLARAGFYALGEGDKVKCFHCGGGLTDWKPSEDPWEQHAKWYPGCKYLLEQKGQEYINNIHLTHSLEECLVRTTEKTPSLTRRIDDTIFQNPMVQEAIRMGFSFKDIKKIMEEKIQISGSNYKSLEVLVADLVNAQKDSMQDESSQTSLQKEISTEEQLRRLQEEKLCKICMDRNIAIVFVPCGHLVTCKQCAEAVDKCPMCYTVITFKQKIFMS
Sequence of Homeobox protein Hox-A13 (Mus musculus) (Q62424 whole entry, looked up): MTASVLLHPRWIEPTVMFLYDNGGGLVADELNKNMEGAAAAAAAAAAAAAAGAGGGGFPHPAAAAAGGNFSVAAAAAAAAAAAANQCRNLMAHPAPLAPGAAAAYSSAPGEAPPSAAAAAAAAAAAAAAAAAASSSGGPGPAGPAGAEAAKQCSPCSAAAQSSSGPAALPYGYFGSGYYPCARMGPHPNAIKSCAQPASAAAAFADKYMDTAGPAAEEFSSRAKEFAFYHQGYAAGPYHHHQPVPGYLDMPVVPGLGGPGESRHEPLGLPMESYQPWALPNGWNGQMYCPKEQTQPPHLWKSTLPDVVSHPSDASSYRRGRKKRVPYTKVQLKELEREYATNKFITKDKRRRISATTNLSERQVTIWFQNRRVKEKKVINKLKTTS
Sequence of Dihydroorotate dehydrogenase (quinone), mitochondrial (Plasmodium falciparum (isolate 3D7)) (Q08210 whole entry, looked up): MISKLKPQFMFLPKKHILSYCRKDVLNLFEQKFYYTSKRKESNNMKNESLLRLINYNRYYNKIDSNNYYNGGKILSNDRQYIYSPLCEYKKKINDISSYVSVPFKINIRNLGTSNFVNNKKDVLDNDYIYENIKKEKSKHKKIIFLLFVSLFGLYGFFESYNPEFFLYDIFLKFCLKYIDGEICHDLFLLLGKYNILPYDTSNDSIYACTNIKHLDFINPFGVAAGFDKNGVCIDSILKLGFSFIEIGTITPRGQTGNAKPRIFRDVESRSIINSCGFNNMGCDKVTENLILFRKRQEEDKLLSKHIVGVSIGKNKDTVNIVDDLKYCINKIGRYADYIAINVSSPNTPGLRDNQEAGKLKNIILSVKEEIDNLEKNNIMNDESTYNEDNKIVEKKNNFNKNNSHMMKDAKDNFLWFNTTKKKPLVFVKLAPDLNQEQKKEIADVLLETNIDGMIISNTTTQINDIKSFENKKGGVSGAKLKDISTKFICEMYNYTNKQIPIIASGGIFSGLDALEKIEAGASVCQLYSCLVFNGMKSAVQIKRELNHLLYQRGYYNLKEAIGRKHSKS

Row | Compound | z-score [1] | z-score [2] | z-score [3] | composite z-score [4] | z-score [5] | z-score [6] | z-score [7] | z-score [8] | z-score [9] | composite z-score [10] | composite z-score [11] | composite z-score (XIP peptide (Xip251-270)) | z-score [12] | z-score [13] | z-score [14] | z-score [15]
1 | CCOC(=O)C1=CCC(c2ccc(C)cc2)N(S(=O)(=O)c2ccc(C)cc2)C1 (centres undefined) | 0.28 | 1.94 (inactive) | -0.714 (inactive) | -0.526 (inactive) | 0.173 (inactive) | 1.03 (inactive) | -0.764 (inactive) | -0.56 (inactive) | -1.63 | 0.128 | 0.34 (inactive) | 0.46 | -1.65 | -2.32 (inactive) | 0.283 (inactive) | 0.449 (inactive)
2 | CC(C)N1C(=O)[C@@]2(Cc3ccccc31)c1ccccc1C(=O)N(C1CCCCC1)[C@H]2c1ccc(CO)cc1 | 2.02 | -0.536 (inactive) | 0.843 (inactive) | -18.9 (active) | -0.255 (inactive) | -0.719 (inactive) | 0.589 (inactive) | 0.443 (inactive) | 0.917 | -0.209 | -0.091 (inactive) | 0.709 | -0.288 | -0.666 (inactive) | -0.0292 (inactive) | 0.029 (inactive)
3 | CN1C(=O)C2C=CC(C(O)c3ccc(-c4ccccc4)s3)N(N(c3ccccc3)c3ccccc3)C2C1=O (centres undefined) | -0.748 | -0.215 (inactive) | -0.609 (inactive) | -0.585 (inactive) | 1.23 (inactive) | 0.512 (inactive) | -0.554 (inactive) | -0.24 (inactive) | -0.109 | 0.174 | 0.254 (inactive) | 0.322 | 0.33 | 0.329 (inactive) | 0.288 (inactive) | -0.108 (inactive)
4 | CCOC(=O)C=Cc1cc([N+](=O)[O-])ccc1O | -0.495 | -4.86 (inactive) | -0.912 (inactive) | -4.74 (inactive) | -0.501 (inactive) | 0.11 (inactive) | -0.238 (inactive) | -1.13 (inactive) | -0.688 | 0.193 | -0.0238 (inactive) | -0.466 | -1.14 | 0.98 (inactive) | -0.818 (inactive) | -1.46 (inactive)
5 | O=C1OCCC/C=C\[C@H]2OC34C=CCN(Cc5ccccc5)C(=O)[C@H]3N(CCCCCCO)C(=O)[C@@H]4C12 (some centres undefined) | 0.493 | -0.908 (inactive) | -0.549 (inactive) | -0.0805 (inactive) | -0.497 (inactive) | 0.692 (inactive) | 1.23 (inactive) | 1.58 (inactive) | 0.809 | -0.15 | 0.704 (inactive) | -0.819 | -0.364 | -5.34 (inactive) | -0.121 (inactive) | 0.0626 (inactive)
6 | CC(=O)NCCCC[C@@H]1NC(=O)[C@@H]2C[C@H](C(=O)NCCCCN(C)C)[C@H](c3cccc(OCCO)c3)N2C1=O | 1.03 | 0.108 (inactive) | -0.721 (inactive) | -0.446 (inactive) | -0.875 (inactive) | 0.0173 (inactive) | 0.374 (inactive) | 0.313 (inactive) | 0.507 | -0.404 | 0.172 (inactive) | 0.237 | -0.363 | -1.75 (inactive) | -0.281 (inactive) | -0.0329 (inactive)
7 | C[C@@]1([C@@H](NC(=O)c2ccccc2)c2ccc(-c3ccccc3)cc2)C[C@H]1C1CCCCC1 | -1.32 | 1.14 (inactive) | -1.93 (inactive) | -0.712 (inactive) | 1.57 (inactive) | 0.0656 (inactive) | -1.59 (inactive) | -1.17 (inactive) | -0.675 | -0.117 | 0.192 (inactive) | -1.44 | -0.206 | -0.0623 (inactive) | 0.664 (inactive) | -0.296 (inactive)
8 | COCC(=C=CC[C@H](O)c1ccccc1OCCO)C[C@H](O)c1cc(Cl)cc(Cl)c1O | -1.18 | -19 (active) | -0.627 (inactive) | -9.33 (active) | -0.0828 (inactive) | -22.2 (active) | 0.275 (inactive) | 0.0273 (inactive) | -0.207 | -0.0559 | 0.549 (inactive) | 0.736 | -0.254 | -3.5 (inactive) | 1.36 (inactive) | 0.764 (inactive)
9 | O=C(NCC(F)(F)F)[C@@H]1c2ccccc2C(=O)N(C2CCCCC2)[C@H]1c1ccc(CO)cc1 | -0.501 | 0.804 (inactive) | -0.435 (inactive) | 0.843 (inactive) | -0.255 (inactive) | 1.11 (inactive) | -0.0514 (inactive) | -0.335 (inactive) | 0.538 | 0.056 | 0.0572 (inactive) | 0.434 | -0.676 | -3.32 (inactive) | 0.142 (inactive) | -0.156 (inactive)
10 | COc1ccc(NN2C(C(O)c3ccc([N+](=O)[O-])cc3)C=CC3C(=O)N(C4CCCCC4)C(=O)C32)cc1 (centres undefined) | 0.755 | 0.136 (inactive) | 0.0225 (inactive) | -0.238 (inactive) | 0.67 (inactive) | 0.388 (inactive) | -0.637 (inactive) | 0.523 (inactive) | 0.907 | 0.209 | -0.025 (inactive) | -0.0788 | -0.0215 | -3.73 (inactive) | -0.414 (inactive) | -0.331 (inactive)
11 | C=CCNC(=O)[C@H]1[C@@H]2C(=O)O[C@@H](c3ccccc3)[C@@H](c3ccccc3)N2[C@@H](c2ccccc2OCCO)[C@]12C(=O)Nc1ccc(C#CC3=CCCCC3)cc12 | -2.93 | 1.97 (inactive) | -8.87 (active) | 0.266 (inactive) | 1.89 (inactive) | 3.11 (inactive) | -0.639 (inactive) | -0.0547 (inactive) | -7.09 | 0.112 | -0.274 (inactive) | 0.769 | -2.06 | 2.46 (inactive) | -0.333 (inactive) | -0.739 (inactive)
12 | O=C(NCc1ccccc1)[C@@]1(Cc2ccccc2)N=C(c2ccc(OCCCO)cc2)O[C@H]1c1ccccc1 | -0.0664 | 0.629 (inactive) | -1.67 (inactive) | 0.987 (inactive) | 0.494 (inactive) | 1.7 (inactive) | 0.482 (inactive) | -0.3 (inactive) | -2.66 | -0.0563 | 1.46 (inactive) | 0.684 | -2.39 | -1.7 (inactive) | -0.306 (inactive) | 0.0631 (inactive)
13 | OC([C@@H]1CC(c2ccccc2)=NO1)[C@H]1CC(c2ccccc2)=NO1 (some centres undefined) | 0.447 | -1.39 (inactive) | 0.129 (inactive) | -0.543 (inactive) | -0.0704 (inactive) | 1.16 (inactive) | 2.32 (inactive) | 1.16 (inactive) | 0.236 | -0.159 | 0.267 (inactive) | -0.444 | 0.557 | -0.163 (inactive) | -0.801 (inactive) | -1.25 (inactive)
14 | CC(C)C[C@@H]1NC(=O)[C@@H]2C[C@H](C(=O)NCCCCCN)[C@H](c3cccc(OCCO)c3)N2C1=O | -0.573 | -1.22 (inactive) | 0.522 (inactive) | -1.78 (inactive) | 0.792 (inactive) | -2.75 (inactive) | 1.06 (inactive) | 1.75 (inactive) | 0.465 | 0.0337 | 0.0825 (inactive) | 0.758 | -0.0757 | -3.34 (inactive) | -0.356 (inactive) | -0.49 (inactive)
15 | C#CCN(CC1=CCCCC1)[C@H](c1ccccc1Br)[C@@H](O)Cc1ccccc1 | 1.47 | -2.52 (inactive) | 1.05 (inactive) | 0.0019 (inactive) | 0.236 (inactive) | 0.404 (inactive) | 0.657 (inactive) | 0.406 (inactive) | -0.486 | -0.209 | 0.0838 (inactive) | -0.43 | 0.47 | -0.843 (inactive) | -0.164 (inactive) | -0.155 (inactive)
16 | CC(C)C(CO)N1C(=O)[C@@H]2[C@H]3C(=O)OCC=C[C@H]3OC23C=CCN(C(C)C)C(=O)[C@@H]13 (some centres undefined) | 1.18 | 0.55 (inactive) | 0.713 (inactive) | 0.0658 (inactive) | -0.565 (inactive) | 0.73 (inactive) | 0.074 (inactive) | -0.137 (inactive) | 0.634 | -0.0719 | 1.63 (inactive) | -0.0455 | -0.499 | -4.02 (inactive) | 0.475 (inactive) | 0.305 (inactive)
17 | C#CCNC(=O)[C@H](Cc1ccccc1)NC(=O)CCC(=O)O | -0.487 | -0.734 (inactive) | -0.135 (inactive) | 0.139 (inactive) | 0.927 (inactive) | -0.051 (inactive) | -0.306 (inactive) | -0.125 (inactive) | -1.28 | -0.239 | 0.234 (inactive) | -1.75 | -0.213 | -0.118 (inactive) | -0.482 (inactive) | -0.815 (inactive)
18 | COc1ccc([Si](C)(C)[C@@H]2[C@@H](CCO)O[C@]3(C(=O)N(Cc4ccc(N5C(=O)COc6ccccc65)cc4)c4ccccc43)[C@H]2C)cc1 | -1.59 | 1.54 (inactive) | -2.01 (inactive) | -0.0524 (inactive) | 2.5 (inactive) | 4.73 (inactive) | -0.238 (inactive) | -0.639 (inactive) | -3.64 | -0.0559 | 0.906 (inactive) | 0.811 | -2.81 | -2.08 (inactive) | -0.591 (inactive) | -1.55 (inactive)
19 | CN(C)CCCNC(=O)[C@@]1(c2ccc([N+](=O)[O-])cc2)CC(=O)N(C2CCCCC2)[C@@H]1c1ccc(CO)cc1I | -6.5 | -11.7 (active) | -9.1 (active) | -1.19 (inactive) | 0.0714 (inactive) | 0.344 (inactive) | 0.725 (inactive) | -1.28 (inactive) | -6.61 | 0.125 | -0.117 (inactive) | 0.248 | -2.17 | 0.362 (inactive) | -0.227 (inactive) | -0.413 (inactive)

Reference: PubChem BioAssay
